The record followed here is PubChem BioAssay (NCI).

Among the test systems are MOLT-4 leukemia; SR leukemia; RPMI-8226 leukemia; OVCAR-8 ovarian; OVCAR-5 ovarian; OVCAR-4 ovarian; SK-OV-3 ovarian; IGROV1 ovarian; OVCAR-3 ovarian; HS 578T breast; NCI/ADR-RES ovarian; T-47D breast; BT-549 breast; MDA-MB-435 melanoma; SW-620 colon; MCF7 breast; HCT-116 colon; HCC-2998 colon; KM12 colon.
Experiment in all cases: NCI-60 one-dose screen, 48 h (100 = growth as untreated, 0 = no growth, -100 = all killed)
Holding throughout (conditions): 10 µM unless noted

Where “and” joins values, the source holds several entries; their conditions need not be identical. Identical values can stand only once. This is part of a sample that, as a whole, favours compounds with a hit. Of some 83,000 tested, about 20% had one in any assay.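 Plates (96-well) were seeded with cells, treated with compound at one concentration, and incubated for 48 hours before percent growth was determined.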 Unmarked numbers belong to inactive results. Calls of active or inactive are those of the source. The calls were made as follows: active = growth percent below 10; inactive = the rest.

As to `CCC(=O)C(CC(C)N1CCCCCC1)(c1ccccc1)c1ccccc1` (stereo not drawn), the growth is 93.9% with MOLT-4 leukemia; 102% with SR leukemia; 99.3% with RPMI-8226 leukemia; 97% in the experiment on OVCAR-8 ovarian; 89.1% in the experiment on OVCAR-5 ovarian; 84.2% in the experiment with OVCAR-4 ovarian. The growth in the experiment with SK-OV-3 ovarian was 93.6%; with IGROV1 ovarian, 78.6%; in the experiment on OVCAR-3 ovarian, 96.5%; in the experiment with HS 578T breast, 96.7%; with NCI/ADR-RES ovarian it was 102%; in the experiment with T-47D breast, 95.3%. The growth is 97.4% in the experiment on BT-549 breast; 98.3% with MDA-MB-435 melanoma; 99.1% in the experiment with SW-620 colon; 81.8% with MCF7 breast; 72.1% in the experiment with HCT-116 colon; 97.7% with HCC-2998 colon. In the experiment with KM12 colon, the growth was 107%.

On to `O=[P+](O)c1cccnc1`, for which the growth in the experiment with MOLT-4 leukemia was 109%; in the experiment on SR leukemia, 96.4%; in the experiment with RPMI-8226 leukemia, 100%; in the experiment on OVCAR-8 ovarian it was 107%; in the experiment on OVCAR-5 ovarian it was 107%; with OVCAR-4 ovarian, 107%. The growth in the experiment on SK-OV-3 ovarian is 103%; in the experiment on IGROV1 ovarian, 111%; in the experiment with OVCAR-3 ovarian it was 108%; with HS 578T breast it was 105%; in the experiment on NCI/ADR-RES ovarian, 102%; in the experiment with T-47D breast, 88.2%. Moreover, the growth in the experiment on BT-549 breast was 116%; in the experiment with MDA-MB-435 melanoma it was 107%; in the experiment on SW-620 colon it was 107%; in the experiment on MCF7 breast, 102%; in the experiment with HCT-116 colon it was 102%; with HCC-2998 colon, 115%. Further, the growth in the experiment with KM12 colon was 101%.

Consider `CC(C)CCC1C(=O)NC(=O)NC1=O`, for which the growth was 99.1% in the experiment with MOLT-4 leukemia; 93.5% in the experiment on SR leukemia; 113% with RPMI-8226 leukemia; 98.4% with OVCAR-8 ovarian; 107% in the experiment on OVCAR-5 ovarian; 99.2% with OVCAR-4 ovarian. Besides, the growth in the experiment on SK-OV-3 ovarian was 88.2%; with IGROV1 ovarian it was 96%; with OVCAR-3 ovarian, 101%; in the experiment with HS 578T breast, 96.6%; with NCI/ADR-RES ovarian, 105%; in the experiment with T-47D breast, 78.6%. Further, the growth was 100% in the experiment with BT-549 breast; 99.7% in the experiment on MDA-MB-435 melanoma; 91.8% in the experiment with SW-620 colon; 88.8% in the experiment with MCF7 breast; 98.1% with HCT-116 colon; 107% in the experiment on HCC-2998 colon. The growth in the experiment on KM12 colon is 98.5%.

As to `C[C@@H]1C/C=C\C(=O)O[C@H](/C=C/C#C/C=C/C(C)(C)[C@@H](O)c2cccc(O)c2Br)[C@@H](C)/C=C/[C@H](C)C[C@H](OC(N)=O)C1`, the growth with MOLT-4 leukemia is 19.7%; with SR leukemia it was 5.45% (active); in the experiment on RPMI-8226 leukemia, 11.3%; with OVCAR-8 ovarian, 20.3%; with OVCAR-5 ovarian it was 46.8%; in the experiment on OVCAR-4 ovarian, 50.3%. Further, the growth is 55.9% in the experiment on SK-OV-3 ovarian; 48.6% in the experiment with IGROV1 ovarian; 41.5% in the experiment with OVCAR-3 ovarian; 54.8% with HS 578T breast; 33.5% in the experiment on NCI/ADR-RES ovarian; 12.6% in the experiment with T-47D breast. For the same compound, the growth in the experiment on BT-549 breast is 43.8%; in the experiment on MDA-MB-435 melanoma, 19.2%; with SW-620 colon, 30.4%; with MCF7 breast, 18.6%; in the experiment on HCT-116 colon it was 14.2%; in the experiment with HCC-2998 colon it was 28.2%. The growth in the experiment on KM12 colon was 40.3%.

Consider `CCCCCCCCCCCCCCCC[n+]1ccccc1`, for which the growth with MOLT-4 leukemia was -61.5% (active) and -64.2% (active); in the experiment with SR leukemia, -32.3% (active) and -40.4% (active); in the experiment with RPMI-8226 leukemia, -67.1% (active) and -42.5% (active); with OVCAR-8 ovarian it was -72.2% (active) and -41.8% (active); in the experiment with OVCAR-5 ovarian, -45.6% (active) and -15% (active); with OVCAR-4 ovarian, -5.49% (active) and -2.49% (active). For the same compound, the growth is -43% (active) and -22.4% (active) with SK-OV-3 ovarian; -73% (active) and -60.1% (active) with IGROV1 ovarian; -70.9% (active) and -51% (active) in the experiment with OVCAR-3 ovarian; -26.3% (active) and -12.5% (active) with HS 578T breast; 41.7% and 69.3% with NCI/ADR-RES ovarian; 3.84% (active) and -0.991% (active) with T-47D breast. The growth was -50.8% (active) and -73.3% (active) in the experiment on BT-549 breast; -82.2% (active) and -80.6% (active) in the experiment on MDA-MB-435 melanoma; -84.8% (active) and -29.2% (active) in the experiment on SW-620 colon; -21.9% (active) and -2.32% (active) in the experiment on MCF7 breast; -65% (active) and -95.5% (active) in the experiment with HCT-116 colon; -80.8% (active) and -60.6% (active) in the experiment on HCC-2998 colon. Also, the growth with KM12 colon is -96.2% (active) and -81.6% (active).

Regarding `CC1(C)N=C(N)N=C(N)N1c1ccc(CCC(=O)Nc2ccc(S(=O)(=O)F)cc2)cc1`, the growth in the experiment on MOLT-4 leukemia is 26.1%; in the experiment on SR leukemia, 15.7%; in the experiment with RPMI-8226 leukemia it was 34.4%; with OVCAR-8 ovarian, 36.7%; in the experiment with OVCAR-5 ovarian, 34%; in the experiment with OVCAR-4 ovarian, 92.8%. Besides, the growth in the experiment with SK-OV-3 ovarian was 67.8%; with IGROV1 ovarian, 25.8%; in the experiment on OVCAR-3 ovarian, 96.7%; with HS 578T breast, 82%; in the experiment with NCI/ADR-RES ovarian it was 117%; in the experiment with T-47D breast, 88.9%. Moreover, the growth in the experiment on BT-549 breast is 58.7%; in the experiment on MDA-MB-435 melanoma, 20.8%; with SW-620 colon, 25.8%; in the experiment on MCF7 breast it was 24.9%; in the experiment with HCT-116 colon, 12.3%; in the experiment on HCC-2998 colon it was 42.3%. The growth in the experiment on KM12 colon was 13.3%.

On to `N#CC(C#N)=C(C#N)C#N`, for which the growth in the experiment with MOLT-4 leukemia is 102%; with SR leukemia it was 105%; in the experiment on RPMI-8226 leukemia, 101%; in the experiment on OVCAR-8 ovarian, 96%; in the experiment with OVCAR-5 ovarian, 101%; in the experiment on OVCAR-4 ovarian it was 104%. Moreover, the growth is 109% with SK-OV-3 ovarian; 108% with IGROV1 ovarian; 107% in the experiment with OVCAR-3 ovarian; 103% in the experiment with HS 578T breast; 110% with NCI/ADR-RES ovarian; 95.8% in the experiment with T-47D breast. Moreover, the growth in the experiment on BT-549 breast is 104%; with MDA-MB-435 melanoma it was 107%; in the experiment with SW-620 colon, 104%; with MCF7 breast, 98.1%; in the experiment on HCT-116 colon it was 102%; in the experiment on HCC-2998 colon it was 110%. Further, in the experiment on KM12 colon, the growth was 108%.
